Compound activity from PubChem.
Sampled rows, rich in hits. Any-hit rate of the full collection: about 19%.
HT1080-NT tox – kills 2HG-producing HT-1080-NT fibrosarcoma cells | actives 1.6% (n = 360,000) | Potency, µM (titrated, usually from 46.1 µM), hits mostly cytotoxic | HT-1080-NT fibrosarcoma viability, CellTiter-Glo ATP luminescence, 48 h;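 further: NT is the 2HG producing partner of a matched IDH1 knockdown line; nearly all actives have a fitted effect of over 55% in size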
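HT-1080-NT; 750 cells/well; 5% FBS RPMI; 48 h compound, 37 degrees C; CellTiter-Glo luminescence; curve fitting and curve-class assignment.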
TDP1 cell noCPT – qHTS for Inhibitors of human tyrosyl-DNA phosphodiesterase 1 (TDP1): qHTS in cells in absence of CPT; DT40 Tdp1-/- hTDP1 cells, no CPT, ATP luminescence, 48 h; Potency, µM (top dose mostly 46.2 µM), most hits filed as inhibitors; actives 15% (n = 420,000); AID 686978, 2013; further: nearly all actives have a fitted effect of over 55% in size
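Growth of hTDP1-complemented DT40 Tdp1-knockout cells is measured by ATP luminescence after at least 48 hr compound exposure at 37 °C, with DMSO substituting for the 20 nM CPT used in the parallel screen.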
DT40 TDP1 CPT – growth inhibition of DT40 Tdp1-/-;hTDP1 cells with camptothecin (screen for TDP1 inhibitors); chicken DT40 Tdp1-/-;hTDP1 cells + 20 nM CPT, ATP luminescence, 48 h; Potency, µM (doses to about 46.2 µM), hits mostly inhibitors; actives 12% (n = 420,000); further: nearly all actives have a fitted effect of over 55% in size
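Chicken DT40 Tdp1-/- cells stably complemented with human TDP1 were seeded at 400 cells/well in medium containing 20 nM camptothecin, exposed to pin-transferred compounds, and grown at 37 °C for at least 48 hr. Viability was read as ATP luminescence.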
HT1080 IDH1KD tx – kills HT-1080 cells with IDH1 knockdown; Potency, µM (titrated, usually from 46.1 µM), usual class: cytotoxic; HT-1080 IDH1 knockdown viability, ATP luminescence, 48 h; actives 2% (n = 360,000)
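CellTiter-Glo luminescence after 48 h compound exposure at 37 degrees C of IDH1-knockdown HT-1080 cells in 5% FBS RPMI. %Activity scaled between DMSO wells and cell-free media wells, with curves fitted and assigned curve classes.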
IL1B secr inh – inflammasome signaling inhibition, IL-1 beta readout; THP-1 LPS/ATP IL-1B secretion, AlphaLISA, 16 h; stronger effect = lower value; activity change, % at 57.5 µM; actives 4.7% (n = 360,000); AID 743279; in the data active means activity change below about -50%; inconclusive means mostly about -30% to -49%
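THP-1 cells pretreated 1 hr with compounds (up to 57.5 uM final), then stimulated with LPS (250 ng/mL final) plus ATP (1.25 mM final); secreted IL-1B measured by AlphaLISA after 16 hr, decreased signal indicating inhibition.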
A number is an active result. Unless noted, the call rests on the fitted dose curve; in most records, active means well fitted curve in the direction sought with a large enough effect; inconclusive means small, poorly fitted or top-dose-only effect, or another doubt; inactive means no such curve, though single readings can be large; an effect the other way counts as inactive or inconclusive.

For COc1ccc2cc3cc(C(=O)NCCCN4CCOCC4)oc3nc2c1 the results were HT1080-NT tox inactive, TDP1 cell noCPT inconclusive, DT40 TDP1 CPT inactive, HT1080 IDH1KD tx inactive and IL1B secr inh inactive.
Screening CN1c2ccccc2C(O)=C(C(=S)Nc2ccc(F)c(Cl)c2)S1(=O)=O returned HT1080-NT tox inconclusive, TDP1 cell noCPT 18µM, DT40 TDP1 CPT inconclusive, HT1080 IDH1KD tx inactive and IL1B secr inh inactive.
`CCc1nc(Nc2ccc(F)c(Cl)c2)c2c3c(sc2n1)CCCC3` gave TDP1 cell noCPT 5.8µM and DT40 TDP1 CPT 5.8µM.
`O=c1cc(-c2ccc(O)cc2)oc2c(O)c(O)c(O)c(O)c12` gave HT1080-NT tox inactive, TDP1 cell noCPT inconclusive, DT40 TDP1 CPT 23µM, HT1080 IDH1KD tx inactive and IL1B secr inh inactive.
`O=C(c1ccc2c(c1)CCC2)N1CCN(Cc2ccccc2)CC1` gave HT1080-NT tox inactive, TDP1 cell noCPT inconclusive, DT40 TDP1 CPT inconclusive, HT1080 IDH1KD tx inactive and IL1B secr inh inactive.
`CS(=O)(=O)N1CCC2(CCN(c3ccccn3)CC2)CC1` gave TDP1 cell noCPT inactive and DT40 TDP1 CPT inactive.
For O=C(/C=C/c1cccc(Cl)c1)NCCCN1CCOCC1 the results were HT1080-NT tox inactive, TDP1 cell noCPT inactive, DT40 TDP1 CPT inactive, HT1080 IDH1KD tx inactive and IL1B secr inh inactive.
O=C(Nc1ccccc1)Nc1cc(Cl)cc(Cl)c1 was read as HT1080-NT tox 16.4µM, TDP1 cell noCPT 11.6µM, DT40 TDP1 CPT 6.51µM, HT1080 IDH1KD tx 14.6µM and IL1B secr inh -82.5.
For CCCN(CCC)CCCNC(=O)c1cc2c(=O)n(CC)c3ccccc3c2s1 the results were HT1080-NT tox inactive, TDP1 cell noCPT inconclusive, DT40 TDP1 CPT inconclusive, HT1080 IDH1KD tx inactive and IL1B secr inh -63.
Screening O=C(NC(c1ccccc1)c1cnccn1)C1CCN(Cc2ccc(Cl)c(Cl)c2)CC1 (stereo not drawn) returned HT1080-NT tox inconclusive, TDP1 cell noCPT 13µM, DT40 TDP1 CPT 9.2µM, HT1080 IDH1KD tx inconclusive and IL1B secr inh inactive.
`Cc1cc(C)c2ccccc2n1` gave TDP1 cell noCPT inactive and DT40 TDP1 CPT inactive.
For CCOc1ccc(NC2=CC(=O)C(=O)c3ccccc32)cc1 the results were HT1080-NT tox inconclusive, TDP1 cell noCPT 3.3µM, DT40 TDP1 CPT 2.3µM, HT1080 IDH1KD tx inconclusive and IL1B secr inh -55.
`CCCN1CCN(CCNC(=O)Nc2cc(C)ccc2OC)CC1` gave TDP1 cell noCPT inactive and DT40 TDP1 CPT inactive.
Screening O=C(c1ccc(S(=O)(=O)N2CCCC2)cc1)N1CCN(Cc2ccc3c(c2)OCO3)CC1 returned HT1080-NT tox inactive, TDP1 cell noCPT 16.4µM, DT40 TDP1 CPT inconclusive, HT1080 IDH1KD tx inactive and IL1B secr inh inactive.
For CCN(CC1CCCO1)C(=O)C1CCN(C2CCN(Cc3ccccc3C)CC2)CC1 (stereo not drawn) the results were HT1080-NT tox inactive, TDP1 cell noCPT inconclusive, DT40 TDP1 CPT inconclusive, HT1080 IDH1KD tx inactive and IL1B secr inh inactive.
`CCCn1c(NC(=O)c2ccc(Cl)c(S(=O)(=O)N3CCCC3)c2)nc2ccccc21` gave HT1080-NT tox inconclusive, TDP1 cell noCPT 16µM, DT40 TDP1 CPT 23µM, HT1080 IDH1KD tx inconclusive and IL1B secr inh inactive.
`CC1(Oc2cccnc2Cl)CCN(Cc2ccc(OC(F)(F)F)cc2)C1` (stereo not drawn) gave HT1080-NT tox inactive, TDP1 cell noCPT 18µM, DT40 TDP1 CPT 21µM, HT1080 IDH1KD tx inactive and IL1B secr inh -56.
Screening COc1ccc(-c2ccc(=O)n(CC(=O)Nc3ccccc3C(F)(F)F)n2)cc1 returned TDP1 cell noCPT inactive and DT40 TDP1 CPT inactive.
`Cc1cccc(C)c1NC(=O)C(Cl)=C(Cl)Cl` gave HT1080-NT tox inconclusive, TDP1 cell noCPT inactive, DT40 TDP1 CPT inactive, HT1080 IDH1KD tx inconclusive and IL1B secr inh -59.
`N#Cc1c(F)cccc1NCc1cccnc1` gave HT1080-NT tox inactive, TDP1 cell noCPT inactive, DT40 TDP1 CPT inactive, HT1080 IDH1KD tx inactive and IL1B secr inh inactive.
`COc1cccc(-c2cc(C(=O)NCc3ccccc3)[nH]n2)c1` gave TDP1 cell noCPT inactive and DT40 TDP1 CPT inactive.
O=C(c1cccc(N2CCNC2=O)c1)N1CCCC(Nc2cccc(F)c2)C1 (stereo not drawn) was read as HT1080-NT tox inactive, TDP1 cell noCPT inactive, DT40 TDP1 CPT inactive, HT1080 IDH1KD tx inactive and IL1B secr inh inactive.
For COc1cc(NC(=O)c2ccc(S(=O)(=O)N(C)C)cc2)cc(OC)c1OC the results were HT1080-NT tox inactive, TDP1 cell noCPT inactive, DT40 TDP1 CPT inactive, HT1080 IDH1KD tx inactive and IL1B secr inh inconclusive.
Screening Cc1cccc(NS(=O)(=O)c2ccc3c(c2)C(C)(C)C(=O)N3C)c1 returned TDP1 cell noCPT inactive and DT40 TDP1 CPT inconclusive.
For CN1CCC(N2CCN(C3CN(Cc4cn(Cc5ccc(F)cc5)nn4)S(=O)(=O)C3)CC2)CC1 (stereo not drawn) the results were HT1080-NT tox inactive, TDP1 cell noCPT inactive, DT40 TDP1 CPT inactive, HT1080 IDH1KD tx inactive and IL1B secr inh inactive.
For Cc1cc(N2CCN(C)CC2)nc2ccc(NC(=S)N3CCC4(CC3)OCCO4)cc12 the results were HT1080-NT tox inactive, TDP1 cell noCPT inactive, DT40 TDP1 CPT inactive, HT1080 IDH1KD tx inactive and IL1B secr inh inactive.
For O=C(CN1CCCc2ccccc21)N/N=C/c1c(O)ccc2ccccc12 the results were HT1080-NT tox inconclusive, TDP1 cell noCPT 3.66µM, DT40 TDP1 CPT 4.11µM, HT1080 IDH1KD tx inconclusive and IL1B secr inh inactive.
Screening COc1ccccc1NC(=O)c1c(N=Cc2c(O)ccc3ccccc23)cnn1C returned HT1080-NT tox 8.2µM, TDP1 cell noCPT 6.51µM, DT40 TDP1 CPT 8.2µM, HT1080 IDH1KD tx 5.8µM and IL1B secr inh inactive.
`[O-]c1c[n+](-c2ccc(-[n+]3cc([O-])on3)cc2)no1` gave HT1080-NT tox inactive, TDP1 cell noCPT inconclusive, DT40 TDP1 CPT inconclusive, HT1080 IDH1KD tx inactive and IL1B secr inh inactive.
For Cc1cc(Cl)ccc1OCCSc1nnc(-c2cccs2)o1 the results were TDP1 cell noCPT inconclusive and DT40 TDP1 CPT inactive.
Screening O=C(CN1CCN(C(c2ccccc2)c2ccccc2)CC1)NC(=O)NCc1ccco1 returned HT1080-NT tox inactive, TDP1 cell noCPT inconclusive, DT40 TDP1 CPT 21µM, HT1080 IDH1KD tx inactive and IL1B secr inh inactive.
For CS(=O)(=O)N1CCN(c2ccc(C(=O)NC34CC5CC(CC(C5)C3)C4)cc2[N+](=O)[O-])CC1 the results were HT1080-NT tox inactive, TDP1 cell noCPT 9.2µM, DT40 TDP1 CPT 15µM, HT1080 IDH1KD tx inactive and IL1B secr inh inactive.
For N#Cc1ccc(C(=O)CSc2n[nH]c(=O)n2-c2cccnc2)cc1 the results were HT1080-NT tox inactive, TDP1 cell noCPT inconclusive, DT40 TDP1 CPT inactive and HT1080 IDH1KD tx inactive.
